Reference: PubChem BioAssay (NCATS)
Several values for one entry are separate records, joined by “and”; a condition that tells them apart may be missing. Equal entries are not always repeated. Inconclusive results are not listed. Activity calls are given as the source filed them. Unless noted, the call rests on the fitted dose curve; in most records, active means well fitted curve in the direction sought with a large enough effect; inconclusive means small, poorly fitted or top-dose-only effect, or another doubt; inactive means no such curve, though single readings can be large; an effect the other way counts as inactive or inconclusive.

Experiments:
[1] = target: Lysosomal acid glucosylceramidase (Homo sapiens) (UniProt P04062); assay: Glucocerebrosidase-p2 (AID 348; in the data active means potency below about 10 µM; further: potency means the concentration at half of the fitted maximal effect); details: purified GBA, blue fluorogenic substrate, 40 min
In short: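 Compounds titrated from 0.6 nM upwards against 0.2 nM enzyme in pH 5.9 citric acid/KH2PO4, taurocholate, tween-20; blue fluorogenic substrate 80 uM, 40 min room temperature, stopped and read Ex 365/Em 440 for AC50.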

[2] = AP1 Signaling Pathway (AID 357; active means well fitted curve in either direction with a large enough effect, not every such curve was filed as active;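 further: ME-180 reporter cells stimulated with EGF at its EC50 level; on the % scale 0 is the no-effect control and ±100 the full control effect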); details: ME-180 AP-1-bla reporter, EGF-induced, beta-lactamase ratio, 5 h
In short: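 Titration-series screen for positive or negative modulators of EC50 EGF-induced signaling in ME-180 cells carrying an AP-1-driven beta-lactamase reporter. After 5 hours at 37 degrees Celsius, CCF4 460nm/530nm emission ratio gave %Activity; AC50 values derived.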

[3] = NFAT Signaling Pathway (AID 444; active means well fitted curve in either direction with a large enough effect, not every such curve was filed as active;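 further: carbachol stimulus at about its EC50 of 1 µM final; on the % scale 0 is the no-effect control and ±100 the full control effect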); details: Jurkat NFAT-bla M1, carbachol, beta-lactamase ratio, 5 h
In short: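 Jurkat cells carrying an NFAT-driven β-lactamase reporter and co-transfected muscarinic M1 receptor were treated with compound plus carbachol (1 uM final, an EC50 level) for 5 h at 37 °C. CCF4 loading followed for 1 h at RT; 460/530 nm ratio gave %activity.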

[4] = Stat Signaling Pathway (AID 446; active means well fitted curve in either direction with a large enough effect, not every such curve was filed as active;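 further: ME-180 cervical cancer cells given 40 pM IL-6 alongside compound; SIE-controlled beta-lactamase reporter measured as 460/530 nm FRET emission ratio; on the % scale 0 is the no-effect control and ±100 the full control effect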); details: ME-180 SIE beta-lactamase reporter, IL-6 stimulated, 5 h
In short: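 Screening format detects activators and inhibitors alike: ME-180 SIE-bla cells stimulated at 40 pM IL-6 for 5 hrs with compound, then dual-emission beta-lactamase read at 405 nm excitation.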

[5] = target: Glucocorticoid receptor (Homo sapiens) (UniProt P04150); assay: GR-GFP Redistribution (AID 450;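 active means compounds whose dose series gives a full or clear partial fitted curve of increased nuclear translocation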; further: potency means the concentration at half of the fitted maximal effect); details: U2OS GR-GFP nuclear translocation, laser cytometry, 2 h
[6] = target: Glucocorticoid receptor (Homo sapiens) (UniProt P04150); assay: GR-EFC Redistribution (AID 451; calls by dose curve; further: potency means the concentration at half of the fitted maximal effect); details: CHO-K1 GR-EFC translocation, beta-gal luminescence, 2 h
In short: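 CHO-K1 cells stably expressing nuclear-localized β-gal enzyme acceptor and GR fused C-terminally to the enzyme donor fragment; ligand-driven nuclear translocation restores β-gal by complementation. Compounds titrated up to 46 uM final, 2 h at 37 °C; luminescence read.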

[7] = target: Mitogen-activated protein kinase 10 (Mus musculus) (UniProt Q61831); assay: JNK3 AlphaScreen Assay (AID 530; active means well fitted curve in either direction with a large enough effect, not every such curve was filed as active;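 further: kinase came from lysate of stimulated human HepG2 cells; signal reports phosphorylation of biotinylated GST-cJun 1-79 at Ser73 with 10 µM ATP; on the % scale 0 is the no-effect control and ±100 the full control effect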)
In short: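 JNK3 came from HepG2 lysates pre-activated with IL-1beta and TNF-alpha and phosphorylated biotinylated GST-cJun (1-79) at 10 uM ATP, pH 7.6, room temperature. Compounds were titrated. AlphaScreen signal used anti-phospho-cJun (Ser73) antibody.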

[8] = target: 3',5'-cyclic-AMP phosphodiesterase 4B (Homo sapiens) (UniProt Q07343); assay: qHTS Assay for Inhibitors of PDE-IV (AID 607; active means well fitted activation curve with a large enough effect in the main read-out, with a control signal flat, not every such curve was filed as active; further: % of control where 0% means no effect)
In short: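 The readout is membrane depolarisation from a cAMP-sensing CNG channel, detected with a potential dye at ex 535/em 590. Cells were HEK293-derived (endogenous PDE-IV) at 1000 cells/well, titrated up to 22.9 uM final.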

[9] = target: Guanine nucleotide-binding protein G(i) subunit alpha-1 (Homo sapiens) (UniProt P63096); assay: qHTS Assay for Inhibitors of RGS12 GoLoco Motif Activity (Green Fluorophore) (AID 879);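 further: 0% = labeled peptide with Gαi1 and full inhibition = labeled peptide alone without protein; negative values mean loss of peptide binding seen as reduced polarization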
In short: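 Fluorescence polarization assay: 50 nM Gαi1 with 10 nM FITC-labeled RGS12 GoLoco peptide in 10 mM Tris pH 7.5, 150 mM NaCl, 0.1 mM GDP, 0.05% NP40, 10 min at room temperature with compound.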

[10] = qHTS Assay for Identification of Small Molecule Antagonists for NFkB Signaling Pathway (AID 895; active means well fitted inhibition curve with a large enough effect in the signal ratio, with a control signal flat, not every such curve was filed as active; the % refers to the signal ratio; further: on the % scale 0 is the no-effect control and ±100 the full control effect)
In short: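 NFkB-bla ME-180 cervical carcinoma cells with beta-lactamase reporter under NFkB response element; compounds added, then TNF alpha at 10 pM final (EC50), 5 h at 37 C. LiveBLAzer substrate 2 h, room temperature; emission 460/530 nm at 405 nm excitation.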

[11] = qHTS Assay for Identification of Small Molecule Agonists for Thrombopoietin (TPO) Signaling Pathway (AID 917); further: on the % scale 0 is the no-effect control and ±100 the full control effect
In short: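 Murine Ba/F3 cells expressing human TPO receptor and GPIIb-promoter luciferase, IL-3-starved overnight, given compound plus TPO at 26 pM (EC50). After 24 h at 37 C, 5% CO2, luminescence read.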

[12] = target: Pyruvate kinase PKM (Homo sapiens) (UniProt P14618); assay: qHTS Assay for Activators of Human Muscle Pyruvate Kinase (AID 954; active means well fitted curve in the direction sought with a large enough effect, not every such curve was filed as active;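 further: 0% = uninhibited enzyme and -100% = no enzyme or full thiadiazolimine inhibition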)
In short: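 Reaction: 0.1 nM purified PKM2 with 0.5 mM phosphoenolpyruvate and 0.1 mM ADP, room temperature, 1 h. Readout: luciferase-based ATP luminescence after stop reagent. Activators judged against a 0.3 nM enzyme column.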

[13] = target: Alpha-galactosidase A (Homo sapiens) (UniProt P06280); assay: Counterscreen for Glucocerebrosidase Inhibitors: qHTS Assay for Human alpha-Galactosidase at pH 4.5 (AID 992); further: 0% is about no effect
In short: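 Concentration-response curves (0.7 nM to 77 uM final) were modeled with the Hill equation to give AC50. Reactions: 2 nM enzyme, 80 uM fluorogenic alpha-galactoside, pH 4.5 citric acid buffer, 20 min, room temperature.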

[14] = target: alpha-glucosidase (Oryza sativa, rice) (UniProt Q653V4); assay: Counterscreen for Glucocerebrosidase Inhibitors: qHTS Assay for Rice alpha-Glucosidase at pH 5.0 (AID 997);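 further: 0% = full activity with enzyme and -100% = basal without enzyme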
In short: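 Rice alpha-glucosidase (4 nM final) with 400 uM 4-methylumbelliferyl-alpha-D-glucopyranoside in citrate buffer pH 5.0, 20 min at room temperature, stopped at pH 10; fluorescence 365/440 nm, compounds 0.7 nM–77 uM, AC50 from Hill fits.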

[15] = target: Ubiquitin carboxyl-terminal hydrolase 1 (Homo sapiens) (UniProt O94782); assay: Inhibitors of USP1/UAF1: Pilot qHTS (AID 504865);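 further: rhodamine fluorescence freed from ubiquitin-rhodamine substrate followed over time; top concentration of the series differs between compounds; on the % scale 0 is the no-effect control and ±100 the full control effect; nearly all actives have a fitted effect of over 35% in size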
In short: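 USP1/UAF1 complex at 1 nM preincubated 15 min at room temperature with compound, then Ub-Rho substrate added at 150 nM final. Fluorescence (480/540 nm) read kinetically in 50 mM HEPES pH 7.8, 0.5 mM EDTA, 1 mM TCEP, 0.1 mg/ml BSA, 0.01% Tween-20.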

[16] = target: Luciferin 4-monooxygenase (Photinus pyralis) (UniProt P08659); assay: Biochemical firefly luciferase enzyme assay for NPC (AID 624030);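 further: purified P. pyralis luciferase at 10 nM with luciferin and ATP substrate; 0% = DMSO and -100% = full luciferase inhibition by PTC124 control; nearly all actives have a fitted effect of over 70% in size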
In short: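 Counter-screen for direct inhibition of the luciferase enzyme by approved-drug library compounds, run at 10 nM enzyme in 50 mM Tris acetate (final). Luminescence was read within 5 min of enzyme-buffer addition and normalized to PTC124 versus DMSO (0%).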

[17] = S16 Schwann cell viability assay (CellTiter-Glo assay) (AID 624031);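 further: cellular ATP luminescence as a viability measure; plate controls were DMSO-treated cells for no effect and cell-free wells for full effect; nearly all actives have a fitted effect of over 70% in size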
In short: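 This viability control uses native rat S16 Schwann cells grown in DMEM plus 10% FBS. After a 24 h compound treatment at 37 °C, CellTiter-Glo luminescence reports ATP content, scaled against DMSO-treated and cell-free wells.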

[18] = S16 Schwann cell PMP22 intronic element firefly luciferase assay (AID 624032);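 further: plate controls were DMSO for no effect and PTC124 positive control mean for full effect; nearly all actives have a fitted effect of over 30% in size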
In short: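 Rat S16 Schwann cells stably carrying a PMP22 intronic element-driven Fluc reporter were seeded overnight, then exposed to compounds for 24 h at 37 °C. Luminescence was normalized to PTC124 (positive control) and DMSO (0% activity).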

[19] = qHTS profiling for inhibitors of Plasmodium falciparum proliferation (AID 504749);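 further: 0% = DMSO vehicle and full inhibition = artemisinin control; nearly all actives have a fitted effect of over 60% in size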; details: P. falciparum in erythrocytes, SYBR Green DNA, 72 h, at 28.7 µM (top of the series)
In short: (§1)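 P. falciparum-infected erythrocytes (0.3% parasitemia, 2.5% hematocrit final) were exposed to compounds for 72 h at 37 C in 5% CO2, then lysed with SYBR Green buffer overnight at room temperature; parasite DNA fluorescence was normalized to artemisinin and DMSO controls.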

3D7 = assay: as above; details: P. falciparum in erythrocytes, SYBR Green DNA, 72 h; series mostly up to 28.7 µM
In short: as §1

7G8 = assay: as above; details: P. falciparum in erythrocytes, SYBR Green DNA, 72 h; series mostly up to 28.7 µM
In short: as §1

AA1029 = assay: as above; details: P. falciparum in erythrocytes, SYBR Green DNA, 72 h; series mostly up to 28.7 µM
In short: as §1

AS120 = assay: as above; details: P. falciparum in erythrocytes, SYBR Green DNA, 72 h; series mostly up to 28.7 µM
In short: as §1

ATS189 = assay: as above; details: P. falciparum in erythrocytes, SYBR Green DNA, 72 h; series mostly up to 28.7 µM
In short: as §1

ATS95 = assay: as above; details: P. falciparum in erythrocytes, SYBR Green DNA, 72 h; series mostly up to 28.7 µM
In short: as §1

C2A = assay: as above; details: P. falciparum in erythrocytes, SYBR Green DNA, 72 h; series mostly up to 28.7 µM
In short: as §1

CP185 = assay: as above; details: P. falciparum in erythrocytes, SYBR Green DNA, 72 h; series mostly up to 28.7 µM
In short: as §1

CP191 = assay: as above; details: P. falciparum in erythrocytes, SYBR Green DNA, 72 h; series mostly up to 28.7 µM
In short: as §1

CP192 = assay: as above; details: P. falciparum in erythrocytes, SYBR Green DNA, 72 h; series mostly up to 28.7 µM
In short: as §1

CP194 = assay: as above; details: P. falciparum in erythrocytes, SYBR Green DNA, 72 h; series mostly up to 28.7 µM
In short: as §1

CP201 = assay: as above; details: P. falciparum in erythrocytes, SYBR Green DNA, 72 h; series mostly up to 28.7 µM
In short: as §1

CP203 = assay: as above; details: P. falciparum in erythrocytes, SYBR Green DNA, 72 h; series mostly up to 28.7 µM
In short: as §1

CP211 = assay: as above; details: P. falciparum in erythrocytes, SYBR Green DNA, 72 h; series mostly up to 28.7 µM
In short: as §1

CP215 = assay: as above; details: P. falciparum in erythrocytes, SYBR Green DNA, 72 h; series mostly up to 28.7 µM
In short: as §1

CP217 = assay: as above; details: P. falciparum in erythrocytes, SYBR Green DNA, 72 h; series mostly up to 28.7 µM
In short: as §1

CP237 = assay: as above; details: P. falciparum in erythrocytes, SYBR Green DNA, 72 h; series mostly up to 28.7 µM
In short: as §1

Sequence of Glucocorticoid receptor (Homo sapiens) (P04150 whole entry, looked up, the tested form may be a part): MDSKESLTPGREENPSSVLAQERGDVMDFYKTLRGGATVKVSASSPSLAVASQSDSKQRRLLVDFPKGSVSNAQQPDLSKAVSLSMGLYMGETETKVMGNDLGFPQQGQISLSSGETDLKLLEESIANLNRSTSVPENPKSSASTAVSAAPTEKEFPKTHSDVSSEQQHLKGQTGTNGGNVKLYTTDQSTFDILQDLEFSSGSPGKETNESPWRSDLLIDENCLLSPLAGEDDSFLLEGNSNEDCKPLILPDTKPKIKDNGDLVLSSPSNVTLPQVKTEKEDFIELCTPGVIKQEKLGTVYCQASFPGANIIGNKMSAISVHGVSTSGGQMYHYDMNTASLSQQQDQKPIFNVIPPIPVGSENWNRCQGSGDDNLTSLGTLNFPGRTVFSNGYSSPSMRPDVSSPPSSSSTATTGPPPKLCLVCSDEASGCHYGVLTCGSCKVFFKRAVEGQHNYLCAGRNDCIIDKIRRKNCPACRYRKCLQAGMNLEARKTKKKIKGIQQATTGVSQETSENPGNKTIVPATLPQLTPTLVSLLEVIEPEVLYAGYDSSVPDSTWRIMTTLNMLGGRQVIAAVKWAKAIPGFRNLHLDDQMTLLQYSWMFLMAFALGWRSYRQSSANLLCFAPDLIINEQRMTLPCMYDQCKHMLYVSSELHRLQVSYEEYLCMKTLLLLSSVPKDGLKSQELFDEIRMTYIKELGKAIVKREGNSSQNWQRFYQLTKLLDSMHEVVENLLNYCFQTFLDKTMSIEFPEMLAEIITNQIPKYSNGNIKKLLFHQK
Sequence of 3',5'-cyclic-AMP phosphodiesterase 4B (Homo sapiens) (Q07343 whole entry, looked up): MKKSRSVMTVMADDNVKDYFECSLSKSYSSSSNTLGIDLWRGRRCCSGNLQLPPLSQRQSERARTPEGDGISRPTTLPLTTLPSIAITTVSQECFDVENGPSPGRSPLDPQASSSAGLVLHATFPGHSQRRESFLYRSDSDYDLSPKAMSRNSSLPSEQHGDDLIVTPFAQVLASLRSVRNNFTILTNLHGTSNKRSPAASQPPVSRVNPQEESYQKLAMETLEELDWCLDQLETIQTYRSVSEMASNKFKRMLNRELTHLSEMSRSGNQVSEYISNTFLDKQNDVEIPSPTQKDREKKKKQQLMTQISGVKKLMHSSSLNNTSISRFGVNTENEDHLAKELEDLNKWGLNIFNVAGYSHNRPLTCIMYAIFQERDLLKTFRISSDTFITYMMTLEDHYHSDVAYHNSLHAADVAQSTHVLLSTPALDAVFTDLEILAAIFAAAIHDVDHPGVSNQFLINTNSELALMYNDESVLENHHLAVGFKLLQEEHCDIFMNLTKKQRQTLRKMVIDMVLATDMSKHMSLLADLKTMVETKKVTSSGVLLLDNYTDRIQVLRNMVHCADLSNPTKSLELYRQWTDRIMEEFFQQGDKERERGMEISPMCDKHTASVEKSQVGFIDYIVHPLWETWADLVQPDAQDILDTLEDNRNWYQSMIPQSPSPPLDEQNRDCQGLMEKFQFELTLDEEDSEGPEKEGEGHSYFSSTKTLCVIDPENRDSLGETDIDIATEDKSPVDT
Sequence of Luciferin 4-monooxygenase (Photinus pyralis) (P08659 whole entry, looked up): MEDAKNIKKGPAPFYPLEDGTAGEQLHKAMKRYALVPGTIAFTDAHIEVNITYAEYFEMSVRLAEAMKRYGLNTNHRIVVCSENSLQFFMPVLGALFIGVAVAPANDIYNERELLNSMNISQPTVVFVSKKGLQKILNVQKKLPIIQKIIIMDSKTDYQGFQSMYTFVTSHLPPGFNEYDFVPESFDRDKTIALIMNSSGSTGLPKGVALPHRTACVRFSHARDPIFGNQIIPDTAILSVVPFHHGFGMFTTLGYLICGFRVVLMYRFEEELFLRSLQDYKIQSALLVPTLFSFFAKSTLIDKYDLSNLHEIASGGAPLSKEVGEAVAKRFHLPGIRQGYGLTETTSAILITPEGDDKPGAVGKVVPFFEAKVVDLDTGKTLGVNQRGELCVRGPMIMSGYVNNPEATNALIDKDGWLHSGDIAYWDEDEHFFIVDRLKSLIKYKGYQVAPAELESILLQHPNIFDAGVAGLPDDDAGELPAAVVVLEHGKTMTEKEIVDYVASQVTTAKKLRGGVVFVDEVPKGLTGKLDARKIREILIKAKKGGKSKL
Sequence of Lysosomal acid glucosylceramidase (Homo sapiens) (P04062 whole entry, looked up): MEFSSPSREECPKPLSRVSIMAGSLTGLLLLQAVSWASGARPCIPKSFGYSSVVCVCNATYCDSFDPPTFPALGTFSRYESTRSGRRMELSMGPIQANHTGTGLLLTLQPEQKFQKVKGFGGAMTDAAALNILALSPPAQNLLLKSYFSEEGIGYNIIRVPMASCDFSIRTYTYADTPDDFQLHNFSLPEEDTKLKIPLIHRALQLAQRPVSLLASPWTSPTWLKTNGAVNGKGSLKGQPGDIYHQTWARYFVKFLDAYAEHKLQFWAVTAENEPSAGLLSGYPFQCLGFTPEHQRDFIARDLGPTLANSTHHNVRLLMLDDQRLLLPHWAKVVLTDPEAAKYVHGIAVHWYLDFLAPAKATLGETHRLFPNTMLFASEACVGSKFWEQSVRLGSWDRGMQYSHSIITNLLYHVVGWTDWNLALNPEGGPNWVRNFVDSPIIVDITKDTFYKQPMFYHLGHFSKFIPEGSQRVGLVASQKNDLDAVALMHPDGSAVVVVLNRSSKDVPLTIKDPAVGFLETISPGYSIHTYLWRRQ
Sequence of Ubiquitin carboxyl-terminal hydrolase 1 (Homo sapiens) (O94782 whole entry, looked up): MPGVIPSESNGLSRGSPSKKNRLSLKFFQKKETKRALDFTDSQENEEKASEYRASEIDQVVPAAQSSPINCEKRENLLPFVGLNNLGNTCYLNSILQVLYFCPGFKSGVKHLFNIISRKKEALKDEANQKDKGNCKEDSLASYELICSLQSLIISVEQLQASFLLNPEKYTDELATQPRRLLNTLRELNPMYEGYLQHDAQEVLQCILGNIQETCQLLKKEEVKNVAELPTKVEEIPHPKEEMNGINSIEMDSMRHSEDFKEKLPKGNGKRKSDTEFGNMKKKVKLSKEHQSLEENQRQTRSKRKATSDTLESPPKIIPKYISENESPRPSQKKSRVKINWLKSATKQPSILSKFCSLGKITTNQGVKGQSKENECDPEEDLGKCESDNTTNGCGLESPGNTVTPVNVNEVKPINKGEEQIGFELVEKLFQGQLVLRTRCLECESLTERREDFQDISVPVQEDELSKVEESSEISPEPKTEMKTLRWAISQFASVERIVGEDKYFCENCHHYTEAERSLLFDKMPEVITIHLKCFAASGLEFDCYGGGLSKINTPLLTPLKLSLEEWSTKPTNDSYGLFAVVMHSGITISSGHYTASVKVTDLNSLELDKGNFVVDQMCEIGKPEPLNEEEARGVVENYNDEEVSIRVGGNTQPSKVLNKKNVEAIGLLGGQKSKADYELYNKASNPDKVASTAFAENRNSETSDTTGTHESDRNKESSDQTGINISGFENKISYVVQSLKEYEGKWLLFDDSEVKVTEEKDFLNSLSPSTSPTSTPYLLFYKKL
Sequence of Alpha-galactosidase A (Homo sapiens) (P06280 whole entry, looked up): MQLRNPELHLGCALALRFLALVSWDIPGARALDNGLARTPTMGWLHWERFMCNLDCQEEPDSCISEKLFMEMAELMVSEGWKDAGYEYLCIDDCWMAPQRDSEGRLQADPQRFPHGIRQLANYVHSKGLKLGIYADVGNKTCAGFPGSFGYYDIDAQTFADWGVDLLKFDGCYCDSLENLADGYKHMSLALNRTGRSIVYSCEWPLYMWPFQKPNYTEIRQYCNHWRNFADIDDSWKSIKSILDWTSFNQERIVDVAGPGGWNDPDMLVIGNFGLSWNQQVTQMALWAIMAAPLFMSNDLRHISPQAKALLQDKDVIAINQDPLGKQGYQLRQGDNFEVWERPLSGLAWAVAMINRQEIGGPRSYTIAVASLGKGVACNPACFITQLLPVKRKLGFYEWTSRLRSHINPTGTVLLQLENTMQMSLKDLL
Sequence of Pyruvate kinase PKM (Homo sapiens) (P14618 whole entry, looked up): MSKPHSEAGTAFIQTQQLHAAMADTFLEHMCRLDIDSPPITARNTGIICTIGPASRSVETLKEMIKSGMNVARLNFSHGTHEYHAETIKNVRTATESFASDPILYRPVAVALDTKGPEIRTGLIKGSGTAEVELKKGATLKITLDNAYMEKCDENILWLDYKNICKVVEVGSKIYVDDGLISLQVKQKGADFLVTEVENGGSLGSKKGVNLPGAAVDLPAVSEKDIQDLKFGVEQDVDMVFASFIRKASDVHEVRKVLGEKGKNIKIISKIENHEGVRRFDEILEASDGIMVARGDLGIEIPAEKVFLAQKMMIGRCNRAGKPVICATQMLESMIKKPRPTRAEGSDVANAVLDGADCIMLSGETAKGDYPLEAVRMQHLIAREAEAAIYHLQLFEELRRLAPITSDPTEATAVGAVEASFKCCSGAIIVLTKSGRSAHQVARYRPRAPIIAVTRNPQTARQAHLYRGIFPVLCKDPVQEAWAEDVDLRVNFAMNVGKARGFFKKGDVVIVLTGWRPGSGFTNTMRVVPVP
Sequence of Guanine nucleotide-binding protein G(i) subunit alpha-1 (Homo sapiens) (P63096 whole entry, looked up): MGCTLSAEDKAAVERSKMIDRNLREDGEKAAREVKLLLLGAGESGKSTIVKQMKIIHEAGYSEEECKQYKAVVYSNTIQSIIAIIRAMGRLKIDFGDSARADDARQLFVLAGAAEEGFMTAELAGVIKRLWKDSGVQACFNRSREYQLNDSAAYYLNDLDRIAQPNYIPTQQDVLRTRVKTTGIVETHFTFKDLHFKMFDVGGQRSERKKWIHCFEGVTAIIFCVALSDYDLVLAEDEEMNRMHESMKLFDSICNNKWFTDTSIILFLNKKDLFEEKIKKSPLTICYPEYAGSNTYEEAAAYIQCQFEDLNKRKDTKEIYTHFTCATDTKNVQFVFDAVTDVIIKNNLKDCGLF

Cc1cn([C@H]2C[C@H](N=[N+]=[N-])[C@H](CO)O2)c(=O)[nH]c1=O
inactive: Potency [1] > 11.4 µM | activity change, negative = inhibition ([2]; at 7.69 µM (top of the series)) 11.1% | activity change, negative = inhibition ([2]; at 38 µM (top of the series)) 1.21% | activity change, negative = inhibition ([3]; at 7.69 µM (top of the series)) 5.39% | activity change, negative = inhibition ([3]; at 38 µM (top of the series)) -4.43% | activity, negative = inhibition ([4]; at 7.69 µM (top of the series)) -1.74% | activity, negative = inhibition ([4]; at 38 µM (top of the series)) 22.1% | Potency [5] > 46 µM | Potency [6] > 46 µM and > 9.22 µM | Potency [7] | Potency [8] | outcome [9] | Potency [10] | outcome [11] | outcome [12] | outcome [13] | Potency [14] | Potency [15] | outcome [16] | Potency [17] | Potency [18] | activity, negative = inhibition ([19]; parasite line A) 7.02% | activity, negative = inhibition ([19]; parasite line B) 2.08% | Potency (3D7) | Potency (7G8) | Potency (AA1029) | Potency (AS120) | Potency (ATS189) | Potency (ATS95) | Potency (C2A) | Potency (CP185) | Potency (CP191) | Potency (CP192) | Potency (CP194) | Potency (CP201) | Potency (CP203) | Potency (CP211) | Potency (CP215) | Potency (CP217) | Potency (CP237)
